Measurements reported in PubChem BioAssay AID1159580 (chemical genetic matrix, 2015).
Values joined by “and” are separate entries in the source; they are usually repeats but may differ in a detail not shown here. Equal entries are not always repeated. Screen size: about 5,500 compounds; about 2,000 (36%) were called active. Inconclusive results (about 18%) are left out. Rule as the data show it: active = normalized growth mostly below about 0.91 (no sharp cut-off); inconclusive = no clear call, values can overlap the other calls; inactive = mostly above about 0.92. Some of the results follow.

Assay: chemical genetic growth profiling, strain panel (AID 1159580);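 also: tested at 20 µM; growth read once vehicle control cultures reached saturation at 30 °C; 1 = growth at the plate median or of vehicle wells; lower values mean less growth of the strain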
Conditions: S. cerevisiae deletion strains, growth OD

Measured: normalized growth

O=C(/C=C/C=C/c1ccc2c(c1)OCO2)N1CCCCC1
active: locus YAL026C, strain drs2, stronger effect = lower value 0.885 | locus YBR009C, strain hhf1, stronger effect = lower value 0.907 | locus YCL011C, strain gbp2, stronger effect = lower value 0.889 | locus YCL069W, strain vba3, stronger effect = lower value 0.904 | locus YDR137W, strain rgp1, stronger effect = lower value 0.687 | locus YDR195W, strain ref2 1.23 [resistant] | locus YDR318W, strain mcm21, stronger effect = lower value 0.895 | locus YDR392W, strain spt3, stronger effect = lower value 0.599 | locus YDR502C, strain sam2, stronger effect = lower value 0.888 | locus YER015W, strain faa2, stronger effect = lower value 0.922 | locus YER155C, strain BEM2 (second series), stronger effect = lower value 0.696 | locus YGL086W, strain mad1, stronger effect = lower value 0.923 | locus YGL253W, strain hxk2, stronger effect = lower value 0.873 | locus YGR135W, strain pre9, stronger effect = lower value 0.886 | locus YGR229C, strain SMI1, stronger effect = lower value 0.732 | locus YGR252W, strain gcn5, stronger effect = lower value 0.732 | locus YHR142W, strain chs7, stronger effect = lower value 0.857 | locus YJL129C, strain trk1, stronger effect = lower value 0.855 | locus YJL164C, strain tpk1, stronger effect = lower value 0.904
0.779 (active) and 0.987 (inactive): locus YJL095W, strain BCK1, stronger effect = lower value
inactive: locus YAL013W, strain DEP1, stronger effect = lower value 0.962 | locus YAL021C, strain ccr4, stronger effect = lower value 0.965 | locus YAL030W, strain snc1, stronger effect = lower value 0.959 | locus YBL061C, strain skt5, stronger effect = lower value 0.949 | locus YBR021W, strain FUR4, stronger effect = lower value 0.893 | locus YBR023C, strain chs3, stronger effect = lower value 0.92 | locus YBR171W, strain sec66, stronger effect = lower value 0.91 | locus YBR229C, strain ROT2, stronger effect = lower value 0.969 | locus YBR231C, strain swc5, stronger effect = lower value 0.951 | locus YBR279W, strain paf1, stronger effect = lower value 0.952 | locus YCL016C, strain dcc1, stronger effect = lower value 0.915 | locus YCL029C, strain bik1, stronger effect = lower value 0.954 | locus YCL061C, strain MRC1, stronger effect = lower value 0.943 | locus YCR088W, strain abp1, stronger effect = lower value 0.945 | locus YDL005C, strain med2, stronger effect = lower value 0.975 | locus YDL035C, strain GPR1, stronger effect = lower value 0.922 | locus YDL040C, strain nat1, stronger effect = lower value 0.966 | locus YDL074C, strain BRE1, stronger effect = lower value 0.835 | locus YDL101C, strain DUN1, stronger effect = lower value 0.969 | locus YDL134C, strain PPH21, stronger effect = lower value 0.944 | locus YDL185W, strain tfp1, stronger effect = lower value 0.94 | locus YDL192W, strain arf1, stronger effect = lower value 0.939 | locus YDR001C, strain nth1, stronger effect = lower value 0.936 | locus YDR069C, strain doa4, stronger effect = lower value 0.998 | locus YDR101C, strain arx1, stronger effect = lower value 0.931 | locus YDR150W, strain NUM1, stronger effect = lower value 0.986 | locus YDR159W, strain sac3, stronger effect = lower value 0.955 | locus YDR162C, strain NBP2, stronger effect = lower value 0.93 | locus YDR297W, strain sur2, stronger effect = lower value 0.965 | locus YDR334W, strain swr1, stronger effect = lower value 0.968 | locus YDR335W, strain msn5, stronger effect = lower value 0.96 | locus YDR388W, stronger effect = lower value 0.931 | locus YEL003W, strain gim4, stronger effect = lower value 0.94 | locus YEL037C, strain rad23, stronger effect = lower value 0.946 | locus YEL061C, strain CIN8 (second series), stronger effect = lower value 0.969 | locus YEL061C, strain CIN8, stronger effect = lower value 0.971 | locus YER016W, strain bim1, stronger effect = lower value 0.948 | locus YER110C, stronger effect = lower value 0.951 | locus YER111C, strain swi4, stronger effect = lower value 0.986 | locus YER155C, strain BEM2, stronger effect = lower value 0.963 | locus YER167W, strain BCK2, stronger effect = lower value 0.907 | locus YFR010W, strain ubp6, stronger effect = lower value 0.974 | locus YGL078C, strain dbp3, stronger effect = lower value 0.957 | locus YGL167C, strain pmr1, stronger effect = lower value 0.945 | locus YGL173C, strain kem1, stronger effect = lower value 0.926 | locus YGL227W, strain vid30, stronger effect = lower value 0.948 | locus YGL240W, strain doc1, stronger effect = lower value 0.919 | locus YGL248W, strain PDE1, stronger effect = lower value 0.938 | locus YGR078C, strain PAC10, stronger effect = lower value 0.871 | locus YHR013C, strain ard1, stronger effect = lower value 0.951 | locus YHR027C, strain rpn1, stronger effect = lower value 0.959 | locus YHR030C, strain SLT2, stronger effect = lower value 0.939 and 0.975 | locus YHR079C, strain IRE1 (second series), stronger effect = lower value 0.937 | locus YHR079C, strain IRE1, stronger effect = lower value 0.977 | locus YHR094C, strain hxt1, stronger effect = lower value 0.954 | locus YHR129C, strain ARP1, stronger effect = lower value 0.973 | locus YHR200W, strain rpn10, stronger effect = lower value 0.925 | locus YIL066C, strain RNR3, stronger effect = lower value 0.94 | locus YIL073C, strain SPO22, stronger effect = lower value 0.864 | locus YIL125W, strain kgd1, stronger effect = lower value 0.96 | locus YIR030C, strain dcg1, stronger effect = lower value 0.941 | locus YJL092W, strain hpr5, stronger effect = lower value 0.947 | locus YJL095W, strain BCK1 (second series), stronger effect = lower value 0.935 | locus YJL115W, strain asf1, stronger effect = lower value 0.984 | locus YJL134W, strain LCB3, stronger effect = lower value 0.978 | locus YJL154C, strain vps35, stronger effect = lower value 0.96 | locus YJL166W, strain qcr8, stronger effect = lower value 0.93 | locus YJL168C, strain set2, stronger effect = lower value 0.945 | locus YJL187C, strain SWE1 (second series), stronger effect = lower value 0.942 | locus YJL187C, strain SWE1, stronger effect = lower value 0.967 | locus YJR043C, strain POL32, stronger effect = lower value 0.862 | locus YJR066W, strain TOR1, stronger effect = lower value 0.955
